Among all 5,500 compounds or so, about 2,000 (36%) were called active. Not shown: some 18% with an inconclusive outcome. Rule as the data show it: active = normalized growth mostly below about 0.91 (no sharp cut-off); inconclusive = no clear call, values can overlap the other calls; inactive = mostly above about 0.92. This is one part of the list.
Assay: chemical genetic growth profiling, strain panel (AID 1159580);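 also: tested at 20 µM; growth read once vehicle control cultures reached saturation at 30 °C; 1 = growth at the plate median or of vehicle wells; lower values mean less growth of the strain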
Conditions: growth OD

Measured: normalized growth

CC1(C)C(=O)[C@@H]2O[C@@H]2[C@@]2(C)C1C[C@@H](O)[C@]1(C)C2CC[C@@]2(C)[C@H](c3ccoc3)OC(=O)C3OC321 (some centres not stated)
inactive: S. cerevisiae deletion strains, locus YJL187C, strain SWE1, stronger effect = lower value 0.994 | S. cerevisiae deletion strains, locus YJR043C, strain POL32, stronger effect = lower value 0.998 | S. cerevisiae deletion strains, locus YJR066W, strain TOR1, stronger effect = lower value 0.926 | S. cerevisiae deletion strains, locus YKL009W, strain mrt4, stronger effect = lower value 1.02 | S. cerevisiae deletion strains, locus YKL068W, stronger effect = lower value 0.993 | S. cerevisiae deletion strains, locus YKL085W, strain MDH1 (second series), stronger effect = lower value 0.997 | S. cerevisiae deletion strains, locus YKL085W, strain MDH1, stronger effect = lower value 0.997 | S. cerevisiae deletion strains, locus YKL160W, strain elf1, stronger effect = lower value 0.998 | S. cerevisiae deletion strains, locus YKR001C, strain vps1, stronger effect = lower value 0.979 | S. cerevisiae deletion strains, locus YKR026C, strain gcn3, stronger effect = lower value 0.995 | S. cerevisiae deletion strains, locus YKR091W, strain srl3, stronger effect = lower value 0.992 | S. cerevisiae deletion strains, locus YLL001W, strain dnm1, stronger effect = lower value 0.99 | S. cerevisiae deletion strains, locus YLL026W, stronger effect = lower value 0.99 | S. cerevisiae deletion strains, locus YLL041C, strain sdh2, stronger effect = lower value 0.999 | S. cerevisiae deletion strains, locus YLR027C, strain aat2, stronger effect = lower value 0.984 | S. cerevisiae deletion strains, locus YLR039C, strain RIC1, stronger effect = lower value 1.11 | S. cerevisiae deletion strains, locus YLR058C, strain SHM2, stronger effect = lower value 0.997 | S. cerevisiae deletion strains, locus YLR102C, strain apc9, stronger effect = lower value 0.987 | S. cerevisiae deletion strains, locus YLR113W, strain HOG1, stronger effect = lower value 1.01 | S. cerevisiae deletion strains, locus YLR221C, strain rsa3, stronger effect = lower value 0.999 | S. cerevisiae deletion strains, locus YLR258W, strain gsy2, stronger effect = lower value 1.02 | S. cerevisiae deletion strains, locus YLR262C, strain YPT6 (second series), stronger effect = lower value 0.973 | S. cerevisiae deletion strains, locus YLR268W, strain sec22, stronger effect = lower value 0.987 | S. cerevisiae deletion strains, locus YLR320W, strain mms22, stronger effect = lower value 0.998 | S. cerevisiae deletion strains, locus YLR330W, strain CHS5, stronger effect = lower value 1 | S. cerevisiae deletion strains, locus YLR342W, strain FKS1 (second series), stronger effect = lower value 0.992 | S. cerevisiae deletion strains, locus YLR342W, strain FKS1, stronger effect = lower value 0.999 | S. cerevisiae deletion strains, locus YLR357W, strain rsc2, stronger effect = lower value 0.968 | S. cerevisiae deletion strains, locus YLR370C, strain arc18, stronger effect = lower value 0.995 | S. cerevisiae deletion strains, locus YLR371W, strain rom2, stronger effect = lower value 0.982 | S. cerevisiae deletion strains, locus YLR384C, strain iki3, stronger effect = lower value 1.02 | S. cerevisiae deletion strains, locus YLR418C, strain cdc73, stronger effect = lower value 0.919 | S. cerevisiae deletion strains, locus YML016C, strain PPZ1, stronger effect = lower value 1.01 | S. cerevisiae deletion strains, locus YML032C, strain rad52, stronger effect = lower value 0.994 | S. cerevisiae deletion strains, locus YML120C, strain ndi1, stronger effect = lower value 1 | S. cerevisiae deletion strains, locus YML124C, strain tub3, stronger effect = lower value 0.996 | S. cerevisiae deletion strains, locus YMR058W, strain fet3, stronger effect = lower value 1 | S. cerevisiae deletion strains, locus YMR078C, strain ctf18, stronger effect = lower value 0.994 | S. cerevisiae deletion strains, locus YMR125W, strain sto1, stronger effect = lower value 1 | S. cerevisiae deletion strains, locus YMR129W, stronger effect = lower value 1 | S. cerevisiae deletion strains, locus YMR205C, strain PFK2, stronger effect = lower value 0.999 | S. cerevisiae deletion strains, locus YMR223W, strain ubp8, stronger effect = lower value 0.979 | S. cerevisiae deletion strains, locus YMR231W, strain pep5, stronger effect = lower value 0.98 | S. cerevisiae deletion strains, locus YMR263W, strain SAP30, stronger effect = lower value 0.974 | S. cerevisiae deletion strains, locus YMR307W, strain GAS1, stronger effect = lower value 0.938 | S. cerevisiae deletion strains, locus YNL067W, strain RPL9B, stronger effect = lower value 0.982 | S. cerevisiae deletion strains, locus YNL071W, strain lat1, stronger effect = lower value 0.998 | S. cerevisiae deletion strains, locus YNL183C, strain NPR1, stronger effect = lower value 0.951 | S. cerevisiae deletion strains, locus YNL209W, strain ssb2, stronger effect = lower value 1.01 | S. cerevisiae deletion strains, locus YNL233W, strain BNI4, stronger effect = lower value 0.99 | S. cerevisiae deletion strains, locus YNL248C, strain rpa49, stronger effect = lower value 0.991 | S. cerevisiae deletion strains, locus YNL250W, strain rad50, stronger effect = lower value 0.982 | S. cerevisiae deletion strains, locus YNL271C, strain bni1, stronger effect = lower value 0.989 | S. cerevisiae deletion strains, locus YNL298W, strain CLA4, stronger effect = lower value 0.971 | S. cerevisiae deletion strains, locus YNL307C, strain MCK1, stronger effect = lower value 0.967 | S. cerevisiae deletion strains, locus YNL322C, strain KRE1 (second series), stronger effect = lower value 1 | S. cerevisiae deletion strains, locus YNR049C, strain mso1, stronger effect = lower value 1.01 | S. cerevisiae deletion strains, locus YNR052C, strain pop2, stronger effect = lower value 0.964 | S. cerevisiae deletion strains, locus YOL006C, strain TOP1, stronger effect = lower value 0.992 | S. cerevisiae deletion strains, locus YOL012C, strain htz1 0.956 | S. cerevisiae deletion strains, locus YOL147C, strain pex11, stronger effect = lower value 0.988 | S. cerevisiae deletion strains, locus YOR001W, strain rrp6, stronger effect = lower value 1.02 | S. cerevisiae deletion strains, locus YOR061W, strain CKA2, stronger effect = lower value 1.01 | S. cerevisiae deletion strains, locus YOR069W, strain VPS5, stronger effect = lower value 1 | S. cerevisiae deletion strains, locus YOR070C, strain gyp1, stronger effect = lower value 0.992 | S. cerevisiae deletion strains, locus YOR080W, strain dia2, stronger effect = lower value 0.988 | S. cerevisiae deletion strains, locus YOR083W, strain WHI5, stronger effect = lower value 0.992 | S. cerevisiae deletion strains, locus YOR106W, strain vam3, stronger effect = lower value 0.995 | S. cerevisiae deletion strains, locus YOR136W, strain idh2, stronger effect = lower value 0.975 | S. cerevisiae deletion strains, locus YOR144C, strain elg1, stronger effect = lower value 0.985 | S. cerevisiae deletion strains, locus YOR184W, strain ser1, stronger effect = lower value 0.978 | S. cerevisiae deletion strains, locus YOR231W, strain MKK1, stronger effect = lower value 0.983 | S. cerevisiae deletion strains, locus YOR265W, strain rbl2, stronger effect = lower value 0.983 | S. cerevisiae deletion strains, locus YOR270C, strain vph1, stronger effect = lower value 0.946 | S. cerevisiae deletion strains, locus YOR290C, strain snf2, stronger effect = lower value 0.968 | S. cerevisiae deletion strains, locus YOR316C, strain cot1, stronger effect = lower value 0.992 | S. cerevisiae deletion strains, locus YPL051W, strain arl3, stronger effect = lower value 0.986 | S. cerevisiae deletion strains, locus YPL078C, strain atp4, stronger effect = lower value 1.01 | S. cerevisiae deletion strains, locus YPL106C, strain sse1, stronger effect = lower value 1 | S. cerevisiae deletion strains, locus YPL240C, strain hsp82, stronger effect = lower value 1.01 | S. cerevisiae deletion strains, locus YPL256C, strain CLN2, stronger effect = lower value 0.952 | S. cerevisiae deletion strains, locus YPR119W, strain clb2, stronger effect = lower value 0.982 | S. cerevisiae deletion strains, locus YPR141C, strain kar3, stronger effect = lower value 0.992 | S. cerevisiae deletion strains, locus YPR163C, strain tif3, stronger effect = lower value 0.979 | S. cerevisiae deletion strains, locus YPR167C, strain met16, stronger effect = lower value 0.982 | S. cerevisiae deletion strains, strain wtn01, stronger effect = lower value 0.999 | S. cerevisiae strains, strain wild type, stronger effect = lower value 0.994

From PubChem BioAssay AID1159580 (chemical genetic matrix, 2015)
